Measurements: ChEMBL document CHEMBL3988442, “University of Dundee, Small-Polar-MMV Screening Library” (2021)
For some assays here: Potency and affinity values are given separately.

How the values were obtained:
Design in all cases: scale not given: direction of the effect not stated beside the values
[1] = molecular target: Protein translocase subunit SecA (Escherichia coli (strain K12)) (UniProt P10408); assay: Assay to Identify E. coli SecA ATPase Inhibitors; format: functional; conditions: 30 µM
Chain of Protein translocase subunit SecA (Escherichia coli (strain K12)) (P10408 whole entry): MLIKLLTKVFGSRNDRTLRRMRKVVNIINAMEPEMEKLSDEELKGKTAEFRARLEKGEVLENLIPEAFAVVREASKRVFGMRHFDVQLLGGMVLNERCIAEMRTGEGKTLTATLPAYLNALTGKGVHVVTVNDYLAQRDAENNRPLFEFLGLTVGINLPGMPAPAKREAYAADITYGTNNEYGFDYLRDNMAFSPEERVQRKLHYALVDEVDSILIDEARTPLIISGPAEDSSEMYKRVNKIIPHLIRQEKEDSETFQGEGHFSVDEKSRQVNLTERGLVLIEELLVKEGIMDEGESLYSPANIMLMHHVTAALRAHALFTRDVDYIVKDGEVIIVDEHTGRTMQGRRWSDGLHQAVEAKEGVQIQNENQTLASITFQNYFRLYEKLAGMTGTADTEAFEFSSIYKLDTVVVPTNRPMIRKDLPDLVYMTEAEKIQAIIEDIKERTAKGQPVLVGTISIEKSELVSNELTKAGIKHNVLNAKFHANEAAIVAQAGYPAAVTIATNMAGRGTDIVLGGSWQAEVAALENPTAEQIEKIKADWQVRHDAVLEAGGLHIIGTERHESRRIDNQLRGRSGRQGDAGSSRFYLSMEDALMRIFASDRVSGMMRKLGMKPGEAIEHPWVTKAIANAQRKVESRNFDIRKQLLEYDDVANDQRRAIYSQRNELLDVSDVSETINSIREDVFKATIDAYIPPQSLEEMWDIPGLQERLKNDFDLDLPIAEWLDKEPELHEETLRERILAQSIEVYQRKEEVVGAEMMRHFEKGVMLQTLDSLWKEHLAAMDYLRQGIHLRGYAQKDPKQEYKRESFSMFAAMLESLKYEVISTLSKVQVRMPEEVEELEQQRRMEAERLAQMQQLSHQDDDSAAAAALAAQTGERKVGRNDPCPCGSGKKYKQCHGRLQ

[2] = molecular target: T1, Ubiquitin-activating enzyme e1, putative (Leishmania donovani (strain BPK282A1)) (UniProt E9BSI1); assay: Leishmania donovani Ubiquitin Activating Enzyme (LdE1); format: functional; conditions: 30 µM
T1 sequence (whole entry): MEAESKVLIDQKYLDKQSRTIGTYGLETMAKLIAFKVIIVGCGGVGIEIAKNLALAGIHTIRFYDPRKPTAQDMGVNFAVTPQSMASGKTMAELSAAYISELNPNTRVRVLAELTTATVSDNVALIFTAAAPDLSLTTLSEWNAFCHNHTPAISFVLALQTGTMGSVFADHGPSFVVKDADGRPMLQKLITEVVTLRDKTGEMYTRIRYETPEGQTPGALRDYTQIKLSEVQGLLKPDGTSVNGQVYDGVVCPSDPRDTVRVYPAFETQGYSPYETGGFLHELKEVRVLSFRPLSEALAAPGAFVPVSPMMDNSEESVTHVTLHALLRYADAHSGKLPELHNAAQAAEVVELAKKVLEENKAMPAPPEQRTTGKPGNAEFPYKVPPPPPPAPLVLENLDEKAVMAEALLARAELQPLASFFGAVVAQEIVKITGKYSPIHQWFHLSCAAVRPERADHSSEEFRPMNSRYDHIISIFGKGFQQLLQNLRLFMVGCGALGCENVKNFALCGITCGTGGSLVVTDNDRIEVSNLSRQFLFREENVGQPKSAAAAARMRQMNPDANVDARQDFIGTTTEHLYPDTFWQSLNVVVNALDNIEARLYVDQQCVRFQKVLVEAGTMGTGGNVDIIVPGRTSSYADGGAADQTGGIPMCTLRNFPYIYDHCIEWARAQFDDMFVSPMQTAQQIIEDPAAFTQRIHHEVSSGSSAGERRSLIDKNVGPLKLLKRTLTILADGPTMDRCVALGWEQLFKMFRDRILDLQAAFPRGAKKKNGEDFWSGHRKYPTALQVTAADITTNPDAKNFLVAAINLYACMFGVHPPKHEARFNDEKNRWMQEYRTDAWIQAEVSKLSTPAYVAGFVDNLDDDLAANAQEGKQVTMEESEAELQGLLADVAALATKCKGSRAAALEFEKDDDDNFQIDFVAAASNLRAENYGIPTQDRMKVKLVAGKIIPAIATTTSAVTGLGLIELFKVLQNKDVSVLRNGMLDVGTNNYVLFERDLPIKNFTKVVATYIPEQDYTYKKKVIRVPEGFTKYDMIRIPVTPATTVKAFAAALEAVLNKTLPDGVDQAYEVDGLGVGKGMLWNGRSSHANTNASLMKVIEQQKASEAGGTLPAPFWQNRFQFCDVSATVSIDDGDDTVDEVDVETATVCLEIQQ

[3] = molecular target: AMP-activated protein kinase, AMPK (Homo sapiens) (UniProt P54646+O43741+P54619+Q9UGJ0+Q9Y478+Q13131+Q9UGI9); assay: AMP-dependent Kinase enzyme assay. An in vitro enzyme assay that detects ADP turnover that is directly proportional to AMPK activity. This uses naive AMPK that is activated during the assay with MK-8722; format: functional; conditions: 30 µM
[4] = molecular target: Sialic acid-binding Ig-like lectin 9 (Homo sapiens) (UniProt Q9Y336); assay: Hs-Siglec9 ALPHAscreen SOP 20170721; conditions: 10 µM
Chain of Sialic acid-binding Ig-like lectin 9 (Homo sapiens) (Q9Y336 whole entry): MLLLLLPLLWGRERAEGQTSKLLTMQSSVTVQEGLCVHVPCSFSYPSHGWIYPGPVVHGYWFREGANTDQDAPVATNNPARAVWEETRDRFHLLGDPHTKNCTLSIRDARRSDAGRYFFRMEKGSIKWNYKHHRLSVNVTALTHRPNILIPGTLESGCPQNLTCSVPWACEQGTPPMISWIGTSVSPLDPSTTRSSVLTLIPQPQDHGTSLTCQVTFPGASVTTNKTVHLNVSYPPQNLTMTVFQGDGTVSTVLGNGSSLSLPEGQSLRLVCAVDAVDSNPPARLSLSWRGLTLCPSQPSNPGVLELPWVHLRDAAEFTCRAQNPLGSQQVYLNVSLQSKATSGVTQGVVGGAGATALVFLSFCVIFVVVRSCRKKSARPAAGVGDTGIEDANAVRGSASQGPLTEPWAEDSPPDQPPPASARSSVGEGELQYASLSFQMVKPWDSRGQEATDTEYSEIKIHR

Trypanosoma cruzi = assay: Trypanosoma cruzi phosphomannomutase and mannose-1-phosphate guanylyltransferase assay; format: functional; conditions: 10 µM
[5] = molecular target: T2, Arginase-2, mitochondrial (Homo sapiens) (UniProt P78540); assay: in vitro enzyme assay to detect the production of urea directly proportional to the activity of Arginase II; format: functional; conditions: 33.3 µM; note: in the data most compounds retested in dose-response had high values
T2 sequence (whole entry): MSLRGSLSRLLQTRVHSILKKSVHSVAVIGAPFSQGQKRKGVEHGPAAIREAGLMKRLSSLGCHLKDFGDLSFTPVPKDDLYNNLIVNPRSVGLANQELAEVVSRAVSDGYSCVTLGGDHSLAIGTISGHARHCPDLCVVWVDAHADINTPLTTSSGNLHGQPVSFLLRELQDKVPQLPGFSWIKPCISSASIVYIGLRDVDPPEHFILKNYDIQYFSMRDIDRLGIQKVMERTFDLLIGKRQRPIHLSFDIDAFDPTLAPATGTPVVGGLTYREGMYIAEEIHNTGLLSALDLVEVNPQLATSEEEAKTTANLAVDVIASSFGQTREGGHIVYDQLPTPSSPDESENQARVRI

[6] = molecular target: T3, Proteasome subunit beta (Trypanosoma cruzi) (UniProt O96673); assay: Trypanosoma cruzi proteasome chymotrypsin-like activity (TcProtChymo) assay.; note: in the data most compounds retested in dose-response had high values; format: functional; conditions: 9.37 µM
T3 sequence (whole entry): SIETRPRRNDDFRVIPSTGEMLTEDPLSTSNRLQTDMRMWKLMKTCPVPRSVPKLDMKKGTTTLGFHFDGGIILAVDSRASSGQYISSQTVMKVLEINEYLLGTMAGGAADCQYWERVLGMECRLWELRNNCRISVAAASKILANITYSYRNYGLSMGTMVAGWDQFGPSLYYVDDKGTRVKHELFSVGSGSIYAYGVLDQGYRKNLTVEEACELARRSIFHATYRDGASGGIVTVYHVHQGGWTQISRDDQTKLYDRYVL

Homo sapiens = species: Homo sapiens; assay: To identify inhibition of the IFN signalling (Jak-Stat) pathway via expression of an eGFP reporter gene under the control of an IFN-stimulated response element (ISRE) containing MxA promoter.; format: functional; conditions: 30 µM
[7] = molecular target: T4, Tyrosyl-tRNA synthetase, putative (Trypanosoma cruzi (strain CL Brener)) (UniProt Q4DSP6); assay: Trypanosoma cruzi tyrosyl tRNA synthetase (TcYRS) _High Tyrosine SOP; format: functional; conditions: 30 µM; note: in the data most compounds retested in dose-response had high values
T4 sequence (whole entry): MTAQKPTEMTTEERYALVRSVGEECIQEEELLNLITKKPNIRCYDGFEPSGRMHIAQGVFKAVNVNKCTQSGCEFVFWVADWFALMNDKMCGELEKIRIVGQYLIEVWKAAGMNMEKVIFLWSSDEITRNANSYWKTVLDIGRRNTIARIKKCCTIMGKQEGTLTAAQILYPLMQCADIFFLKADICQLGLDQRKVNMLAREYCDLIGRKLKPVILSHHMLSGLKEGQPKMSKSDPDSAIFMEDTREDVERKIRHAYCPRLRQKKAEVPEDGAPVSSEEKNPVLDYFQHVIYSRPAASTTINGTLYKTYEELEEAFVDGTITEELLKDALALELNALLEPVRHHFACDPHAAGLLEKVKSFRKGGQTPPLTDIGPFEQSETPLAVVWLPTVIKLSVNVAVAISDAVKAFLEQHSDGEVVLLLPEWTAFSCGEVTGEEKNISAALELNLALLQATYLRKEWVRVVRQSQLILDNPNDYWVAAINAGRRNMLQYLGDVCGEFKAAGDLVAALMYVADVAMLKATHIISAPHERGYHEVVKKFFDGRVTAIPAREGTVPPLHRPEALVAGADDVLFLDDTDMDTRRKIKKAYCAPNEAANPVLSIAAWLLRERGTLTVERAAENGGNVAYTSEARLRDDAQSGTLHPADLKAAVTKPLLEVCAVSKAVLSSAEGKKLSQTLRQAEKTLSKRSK

[8] = molecular target: T4, Tyrosyl-tRNA synthetase, putative (Trypanosoma cruzi (strain CL Brener)); assay: Trypanosoma cruzi tyrosyl tRNA synthetase (TcYRS) SOP; format: functional; conditions: 30 µM
[9] = molecular target: Chromo domain-containing protein 1 (Saccharomyces cerevisiae (strain ATCC 204508 / S288c) (Baker's yeast)) (UniProt P32657); assay: ScCHD-1 Enzyme Inhibition Assay; format: functional; conditions: 30 µM; note: in the data most compounds retested in dose-response had high values
Chain of Chromo domain-containing protein 1 (Saccharomyces cerevisiae (strain ATCC 204508 / S288c) (Baker's yeast)) (P32657 whole entry, the tested form may be a part): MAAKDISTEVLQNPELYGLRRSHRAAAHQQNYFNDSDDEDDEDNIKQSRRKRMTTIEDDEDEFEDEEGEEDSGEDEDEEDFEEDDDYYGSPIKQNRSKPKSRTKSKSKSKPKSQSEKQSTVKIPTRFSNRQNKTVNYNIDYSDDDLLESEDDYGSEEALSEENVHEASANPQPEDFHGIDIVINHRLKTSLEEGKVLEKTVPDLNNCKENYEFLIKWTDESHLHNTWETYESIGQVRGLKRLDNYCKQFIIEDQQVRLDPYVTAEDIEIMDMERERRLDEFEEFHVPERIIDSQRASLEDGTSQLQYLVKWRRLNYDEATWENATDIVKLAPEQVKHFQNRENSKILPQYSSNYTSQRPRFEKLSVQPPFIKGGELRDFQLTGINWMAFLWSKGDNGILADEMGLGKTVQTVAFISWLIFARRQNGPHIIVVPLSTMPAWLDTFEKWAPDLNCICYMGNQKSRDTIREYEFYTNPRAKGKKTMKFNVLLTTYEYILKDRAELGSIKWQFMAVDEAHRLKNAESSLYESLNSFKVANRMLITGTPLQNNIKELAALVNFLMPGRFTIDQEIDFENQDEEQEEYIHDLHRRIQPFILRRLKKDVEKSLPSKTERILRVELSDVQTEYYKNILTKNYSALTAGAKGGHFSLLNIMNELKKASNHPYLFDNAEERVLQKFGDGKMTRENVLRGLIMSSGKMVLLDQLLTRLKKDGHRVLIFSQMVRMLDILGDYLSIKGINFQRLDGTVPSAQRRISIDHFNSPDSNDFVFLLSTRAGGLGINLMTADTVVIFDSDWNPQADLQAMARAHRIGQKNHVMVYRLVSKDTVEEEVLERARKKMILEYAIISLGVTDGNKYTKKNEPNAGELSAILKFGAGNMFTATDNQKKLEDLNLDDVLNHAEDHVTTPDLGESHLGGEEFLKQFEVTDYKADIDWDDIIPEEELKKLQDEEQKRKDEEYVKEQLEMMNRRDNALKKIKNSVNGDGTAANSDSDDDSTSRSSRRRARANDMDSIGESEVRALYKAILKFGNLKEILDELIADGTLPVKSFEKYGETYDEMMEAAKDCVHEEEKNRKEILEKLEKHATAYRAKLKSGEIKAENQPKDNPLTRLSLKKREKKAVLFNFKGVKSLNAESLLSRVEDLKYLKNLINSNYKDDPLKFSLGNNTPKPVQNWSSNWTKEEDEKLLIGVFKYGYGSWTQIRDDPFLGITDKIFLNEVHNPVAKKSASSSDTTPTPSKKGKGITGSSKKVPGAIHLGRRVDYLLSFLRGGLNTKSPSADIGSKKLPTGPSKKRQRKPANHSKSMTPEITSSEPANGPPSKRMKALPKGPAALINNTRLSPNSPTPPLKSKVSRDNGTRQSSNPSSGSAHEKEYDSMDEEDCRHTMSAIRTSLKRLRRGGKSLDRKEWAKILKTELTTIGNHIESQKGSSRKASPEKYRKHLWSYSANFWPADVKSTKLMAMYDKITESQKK

Compound | Percent Effect [1] [%] | Percent Effect [2] [%] | Percent Effect [3] [%] | Percent Effect [4] [%] | Percent Effect (Trypanosoma cruzi) [%] | Percent Effect [5] [%] | Percent Effect [6] [%] | Percent Effect (Homo sapiens) [%] | Percent Effect [7] [%] | Percent Effect [8] [%] | Percent Effect [9] [%]
CC(C)Cc1noc(CN2CCN(CCOc3ccc(Cl)cc3)CC2)n1 | -5.56 | 21.1 | -0.366 | 9.07 | 5.08 | -3.83 | 14.7 | 32.7 | 5.39 | 19.5 | -8.42
COCC1c2c(cnn2CC2CCOCC2)CCN1Cc1ccoc1 (stereo unspecified) | -3.48 | 8.11 | 4.63 | 0.649 | 1.76 | 4.17 | 16 | -5.7 | 10.9 | 11 | -3.93
COc1ccc(C(=O)N2CCCCC2c2nc(C)cs2)nn1 (stereo unspecified) | -4.04 | 2.6 | -3.01 | 4.77 | 10.3 | 3.2 | -4.39 | 7.94 | 5.83 | 14.6 | 69.5
O=C(CCOCc1ccccc1)N1CCCC1c1noc(C2CC2)n1 (stereo unspecified) | -0.0528 | 21.6 | -9.42 | 3.05 | 1.23 | -10.4 | 5.22 | 4.41 | -23.1 | 25.9 | -10
CS(=O)(=O)NCC1CCCN(C(=O)Nc2cccnc2N2CCCC2)C1 (stereo unspecified) | -5.11 | 13.2 | -26.3 | -7.09 | -6.33 | 2.37 | 16.4 | -14.6 | 2.13 | 5.2 | -7
O=C(c1ccsc1)N1C[C@@H]2C[C@@H](c3nnc(C4CC4)o3)O[C@@H]2C1 | -1.51 | 7.79 | 6.12 | 6.45 | -4.63 | 5.81 | 3.31 | 15 | 1.06 | 3.85 | -4.38
CNC(=O)[C@H]1C[C@H]2OCC[C@H]2N(Cc2cccc3ccccc23)C1 | -2.27 | 10.4 | 2.57 | 2.56 | -0.296 | -3.23 | 8.01 | -0.999 | 3.17 | 8.97 | -9.11
CNC(=O)NC(=O)Cn1cc(-c2ccccc2)cn1 | -4.72 | 6.33 | 12.6 | 5.24 | -5.03 | -1.07 | 8.23 | 17.1 | 2.08 | 10.1 | -4.57
COc1cccc2c1OCC(CNC(=O)CSc1nc(N)n[nH]1)C2 (stereo unspecified) | -4.78 | 0 | -3.58 | 26.8 | 3.62 | -3.23 | 8.84 | 4.85 | 8.6 | 21 | -3.99
COC1CCN(C(=O)Cc2csc(-c3ncccn3)n2)CC1 | -1.74 | 10.5 | 1.3 | 6.25 | 6.96 | 3.83 | 9.19 | -15.6 | 2.45 | 17.1 | -5.39
CC(C)(C)c1nnc(CN2CCCC2c2noc(C3CC3)n2)o1 (stereo unspecified) | 0.285 | 8.11 | 0.0576 | -0.506 | 2.32 | -0.554 | 8.08 | -8.49 | 10.9 | 28.1 | -6.45
O=C(Cc1ccsc1)N1C[C@@H]2CN(Cc3ccoc3)CCO[C@@H]2C1 | -1.51 | 0 | 4.82 | 8.18 | 1.86 | 0.955 | 14.6 | -8.8 | 0 | 7.69 | 11.3
Cc1c(C)n(-c2ccccn2)c2nc3c(c(N)c12)CCCC3 | -1.37 | -14.7 | 7.92 | 7.22 | -3.34 | -10 | 25.1 | 5.7 | 1.06 | -51.3 | -7.7
Cc1ccc(O)c(CNC2CCc3nc(C(C)C)nn3C2)n1 (stereo unspecified) | -9.46 | 13.2 | 2.66 | 6.11 | 3.02 | -5.92 | 8.15 | -5.66 | 1.06 | 10.4 | -14.7
CC(O)CN1CCC(CNCc2cccc(Br)c2)CC1 (stereo unspecified) | -6.33 | 5.41 | -21.1 | 11.5 | -4.25 | -5.61 | -0.721 | 11.2 | 2.46 | -1.24 | 4.26
Cc1ccc(CC(=O)N(C)CC2(O)CCN(c3ccccn3)C2)s1 (stereo unspecified) | -3.85 | -1.35 | 12.4 | -1.42 | 0.198 | -2.09 | 0 | 1.85 | 4.3 | 6.49 | -1.65
